PubChem BioAssay (NCI)
This is part of a sample that, as a whole, favours compounds with a hit. Of some 79,000 tested, about 15% had one in any assay. A number with no mark means an inactive call. Calls of active or inactive are those of the source. Cut-off read from the data, not from the text of the source: active = growth inhibition above about 70%; inactive = the rest.

Assays:
[1] = NCI Yeast Anticancer Drug Screen. Data for the rad50 strain (AID 155);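 note: 0% = growth of vehicle-only cultures of the same strain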; settings: S. cerevisiae rad50 strain growth inhibition, hits give high values
Summary of the method: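 Vehicle-treated cultures provide the reference for the growth inhibition reported for compound-exposed, repair-deficient yeast.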

[2] = NCI Yeast Anticancer Drug Screen. Data for the mec2-1 strain (AID 157); settings: S. cerevisiae mec2-1 strain, hits give high values
Summary of the method: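 Strain: mec2-1 (DNA repair/cell cycle alteration). Compound exposure, then growth measured; inhibition expressed relative to vehicle.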

[3] = NCI Yeast Anticancer Drug Screen. Data for the sgs1 mgt1 strain (AID 161);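 note: 0% = growth of cultures given vehicle only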; settings: S. cerevisiae sgs1 mgt1 strain, hits give high values
Summary of the method: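 Read-out: growth inhibition vs vehicle controls. Cells: mutant yeast strain deficient in DNA damage repair.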

[4] = NCI Yeast Anticancer Drug Screen. Data for the cln2 rad14 strain (AID 165);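 note: 0% = growth equal to vehicle treated cultures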; settings: S. cerevisiae cln2 rad14 strain, hits give high values
Summary of the method: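 Compounds are applied to the cln2 rad14 yeast strain, and growth is then compared with that of vehicle-treated cultures to give inhibition.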

[5] = NCI Yeast Anticancer Drug Screen. Data for the bub3 strain (AID 167); settings: S. cerevisiae bub3 mutant strain, hits give high values
Summary of the method: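 Mutant yeast screening strain plus compound; vehicle-treated cultures serve as the 0% inhibition reference.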

[6] = NCI Yeast Anticancer Drug Screen. Data for the mlh1 rad18 strain (AID 175); settings: S. cerevisiae mlh1 rad18 strain growth inhibition, hits give high values
Summary of the method: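 Read-out is yeast growth inhibition, calculated against vehicle-only controls. The compound was applied to a strain engineered with DNA damage repair alterations.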

[7] = at 5.0 µM (retest, dose inferred, filed as 0.5)
[8] = at 50.0 µM (retest, dose inferred, filed as 5.0)

Structure (SMILES) | growth inhibition [1, 7] | growth inhibition [1, 8] | growth inhibition ([1]; at 50.0 µM) | growth inhibition [2, 7] | growth inhibition [2, 8] | growth inhibition ([2]; at 50.0 µM) | growth inhibition [3, 7] | growth inhibition [3, 8] | growth inhibition ([3]; at 50.0 µM) | growth inhibition [4, 7] | growth inhibition [4, 8] | growth inhibition ([4]; at 50.0 µM) | growth inhibition [5, 7] | growth inhibition [5, 8] | growth inhibition ([5]; at 50.0 µM) | growth inhibition [6, 7] | growth inhibition [6, 8] | growth inhibition ([6]; at 50.0 µM)
CC(=O)C1(O)C(Br)CC2C3CC=C4CC(O)CCC4(C)C3CCC21C (configuration not stated) | 43% | 98% (active) | 90.3% (active) | 37% | 99% (active) | 79.5% (active) | 46% | 98% (active) | 86.4% (active) | 37% | 98% (active) | 87.9% (active) | 49% | 98% (active) | 85% (active) | 53% | 98% (active) | 83.8% (active)
CCCCCCCCCCCCCC(=O)OCCCC1CCCO1 (configuration not stated) | -2% | -2% | 8.55% | -2% | 2% | -13.8% | -1% | 4% | 13.2% | 7% | 7% | 53.6% | -2% | -3% | 11.3% | 11% | 0% | -38.2%
CN(C)C(=S)Oc1ccc(C(C)(C)C)cc1 | -156% | -68% | 50.9% | -53% | -59% | -14.4% | -65% | -47% | 40.5% | -72% | -68% | -34.7% | -65% | -27% | 60.4% | -129% | -123% | 29.1%
CN(C)C=Nc1c2ccccc2nc2ccccc12 | 21% | 83% (active) | 71.1% (active) | 23% | 80% (active) | 57.1% | 11% | 65% | 68.7% | 37% | 60% | 55.7% | 5% | 71% (active) | 75% (active) | -8% | 84% (active) | 76.3% (active)
CC(C)/C(Cl)=N/OC(NC(=O)Nc1ccc(Cl)c(Cl)c1)(C(F)(F)F)C(F)(F)F | 7% | 99% (active) | 99.2% (active) | 9% | 100% (active) | 99.6% (active) | 5% | 100% (active) | 99.5% (active) | 26% | 99% (active) | 99.2% (active) | 40% | 100% (active) | 99.5% (active) | 23% | 99% (active) | 99.5% (active)
COc1cc(/C=C2\Sc3scc(-c4cccc([N+](=O)[O-])c4)[n+]3C2=O)cc(OC)c1OC | 1% | 94% (active) | 99% (active) | -1% | 82% (active) | 99% (active) | 13% | 40% | 86.2% (active) | -26% | 91% (active) | 98.4% (active) | -10% | 95% (active) | 99.1% (active) | 5% | 73% (active) | 99% (active)
c1ccc(Nc2nnc3nc(-c4ccccc4)c(-c4ccccc4)nn23)cc1 | 12% | 60% | 65.2% | 12% | 82% (active) | 55.1% | 19% | 91% (active) | 91.5% (active) | -1% | 41% | 33% | 6% | 39% | 36.1% | 5% | 84% (active) | 70.1% (active)
CC(=O)OCC(C(N)=O)(c1ccccc1)c1ccccc1 | -5% | 1% | -2.6% | -2% | 2% | -10% | -1% | -5% | 12.8% | -5% | -3% | 91.5% (active) | -7% | -1% | 2.8% | -6% | -6% | 11%
O=c1ccc2ccc(Cl)cc2[nH]1 | -9% | 1% | -27.9% | -5% | 16% | -5.9% | -5% | -8% | 8.05% | 17% | 17% | 50% | 4% | 1% | -10.3% | 9% | 20% | 4.8%
O=Cc1c(O)ccc2ccccc12 | 12% | 99% (active) | 99.2% (active) | 8% | 98% (active) | 99.4% (active) | 11% | 99% (active) | 99.2% (active) | 6% | 99% (active) | 99% (active) | 2% | 98% (active) | 99.5% (active) | 17% | 98% (active) | 99.2% (active)
Nc1ccc(N)c2c1C(=O)c1ccccc1C2=O | 32% | 72% (active) | 83.2% (active) | -1% | 11% | 11.7% | 2% | 14% | 24.6% | 3% | 3% | 6.9% | 0% | 24% | 31.3% | 5% | 22% | 50.6%
CCOC(=O)c1ccc(NC(=O)O/N=C(/Cl)CCl)cc1 | -14% | 99% (active) | 41.2% | -5% | 95% (active) | 83.8% (active) | -22% | 50% | 55.3% | -10% | 78% (active) | 57.2% | -16% | 43% | 73.5% (active) | -5% | 79% (active) | 69%
O=P(C(=S)Nc1ccccc1Cl)(c1ccccc1)c1ccccc1 | 15% | 96% (active) | 88.5% (active) | 16% | 98% (active) | 90.5% (active) | -1% | 96% (active) | 92.8% (active) | -6% | 97% (active) | 87.5% (active) | -26% | 97% (active) | 89.2% (active) | -26% | 96% (active) | 89.2% (active)
CCOC(=O)C1SC(=Nc2cccc(Cl)c2C)N=C1C (configuration not stated) | 22% | 83% (active) | 85.3% (active) | 24% | 72% (active) | 88.1% (active) | 23% | 91% (active) | 82% (active) | 27% | 73% (active) | 86% (active) | 34% | 88% (active) | 89.4% (active) | 38% | 91% (active) | 86.2% (active)
CN1C(=S)C(=N)OC1c1ccccc1F (configuration not stated) | 7% | 91% (active) | 84.3% (active) | 16% | 97% (active) | 75.3% (active) | 7% | 98% (active) | 85.6% (active) | -2% | 82% (active) | 33.4% | 10% | 99% (active) | 89.2% (active) | -13% | 96% (active) | 84.8% (active)
Cc1noc(NS(=O)(=O)c2ccc(N=Nc3cc(N=Nc4ccc(S(=O)(=O)Nc5onc(C)c5C)cc4)c4c(NC(=O)C(Cl)Cl)cccc4c3O)cc2)c1C (tested in a mixture with another compound) | 96% (active) | 61% | 73% (active) | 97% (active) | 57% | 74.5% (active) | 95% (active) | 63% | 75% (active) | 96% (active) | 65% | 63.4% | 95% (active) | 56% | 49.1% | 88% (active) | 43% | 59.2%
COc1ccc(/C=N/N=c2\[nH][nH]/c(=N\N=C\c3ccc(OC)c4ccccc34)c3ccccc23)c2ccccc12 | 15% | 34% | 57.6% | 0% | 59% | 47.5% | 4% | 76% (active) | 86.9% (active) | -7% | 28% | 37.6% | 0% | 78% (active) | 33.4% | 12% | 85% (active) | 65%
Clc1ccc(OCC(Cn2ccnc2)c2ccc(Cl)cc2)cc1 (configuration not stated) | 74% (active) | 91% (active) | 99.8% (active) | 55% | 80% (active) | 99.9% (active) | 70% (active) | 97% (active) | 99.8% (active) | 60% | 89% (active) | 99.5% (active) | 73% (active) | 98% (active) | 99.8% (active) | 64% | 97% (active) | 99.2% (active)
NCCCC(=O)NC(Cc1cnc[nH]1)C(=O)O (configuration not stated) | 0% | -5% | -1.3% | -6% | -4% | 29.4% | 1% | -11% | 11.8% | 1% | -2% | 32.5% | -4% | -1% | 2.75% | -11% | -37% | -6.45%
